The source made the active and inactive calls. Rule for the calls: active = hit-call score of the fitted dose curve at least 0.9, where 1 is the maximum; inactive = score below 0.9.
Columns and labels:
Conditions in all cases: mRNA level, 48 h; actives raise or lower the signal
[1] = read-out: Bcl-2 (BAD) gene, BAD (gene 572); experiment: LTEA_HepaRG_BAD: Life Technologies and Expression Analysis (LTEA) Assay for Bcl-2 (BAD) gene using HepaRG (AID 2283469)
Outline: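 HepaRG, 48 h exposure, 8-pt half-log curve from 100 uM in 0.5% DMSO, duplicates. Readout: TaqMan qRT-PCR for BAD mRNA, housekeeping-normalised (ACTB/GAPDH/POLR2A); gain or loss fitted against DMSO baseline.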

[2] = read-out: Bcl-2 (BAX) gene, BAX (gene 581); experiment: LTEA_HepaRG_BAX: Life Technologies and Expression Analysis (LTEA) Assay for Bcl-2 (BAX) gene using HepaRG (AID 2283470)
Outline: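 qRT-PCR read-out of BAX mRNA, normalized to three housekeeping genes, after 48 h chemical exposure of human HepaRG cells in serum-free induction medium; eight-point half-log series, top 100 uM, 0.5% DMSO vehicle; bidirectional fit versus DMSO.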

[3] = read-out: adenosine kinase (ADK) gene, ADK (gene 132); experiment: LTEA_HepaRG_ADK: Life Technologies and Expression Analysis (LTEA) Assay for adenosine kinase (ADK) gene using HepaRG (AID 2283471)
Outline: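 Differentiated HepaRG cells dosed 48 h in serum-free induction medium, 0.5% DMSO vehicle, eight half-log concentrations from 100 uM, in duplicate. ADK mRNA by TaqMan qRT-PCR normalised to ACTB, GAPDH, POLR2A; bidirectional fit versus DMSO.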

[4] = read-out: Alpha-fetoprotein (AFP) gene, AFP (gene 174); experiment: LTEA_HepaRG_AFP: Life Technologies and Expression Analysis (LTEA) Assay for Alpha-fetoprotein (AFP) gene using HepaRG (AID 2283472)
Outline: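 qRT-PCR (Fluidigm TaqMan) readout of AFP transcript, normalized to three housekeeping genes, fitted bidirectionally against 0.5% DMSO baseline. HepaRG cells received chemicals for 48 h in serum-free induction medium, top concentration 100 uM, half-log steps.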

BCL2L11 (gene 10018) = experiment: LTEA_HepaRG_BCL2L11: Life Technologies and Expression Analysis (LTEA) Assay for Bcl-2 (BCL2L11) gene using HepaRG (AID 2283473)
Outline: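 Read-out is BCL2L11 transcript level by qRT-PCR, normalized to three housekeeping genes and fitted bidirectionally against 0.5% DMSO vehicle. HepaRG cells received chemicals for 48 h in serum-free induction medium, 100 uM down in half-log dilutions.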

[5] = read-out: Apolipoprotein A-V (APOA5) gene, APOA5 (gene 116519); experiment: LTEA_HepaRG_APOA5: Life Technologies and Expression Analysis (LTEA) Assay for Apolipoprotein A-V (APOA5) gene using HepaRG (AID 2283474)
Outline: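 Readout is APOA5 transcript level by qRT-PCR on Fluidigm dynamic arrays, normalized to three housekeeping genes. HepaRG cultures received chemicals for 48 h at up to 100 uM (half-log steps, 0.5% DMSO), with gain or loss scored relative to DMSO.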

[6] = read-out: Apoptosis regulator Bcl-2 (Homo sapiens) (UniProt P10415); experiment: LTEA_HepaRG_BCL2: Life Technologies and Expression Analysis (LTEA) Assay for Bcl-2 gene using HepaRG (AID 2283475)
Outline: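 qRT-PCR read-out (Fluidigm TaqMan) of BCL2 transcript, normalised to three housekeeping genes, after 48 h chemical exposure of HepaRG cells; 8-point half-log series, top 100 uM, 0.5% DMSO vehicle. Gain or loss of signal fitted relative to DMSO baseline.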

[7] = read-out: Bcl-2 (BID) gene, BID (gene 637); experiment: LTEA_HepaRG_BID: Life Technologies and Expression Analysis (LTEA) Assay for Bcl-2 (BID) gene using HepaRG (AID 2283476)
Outline: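 HepaRG, 48 h exposure, 8-pt half-log series, top 100 uM, 0.5% DMSO vehicle, duplicates. Readout: BID mRNA by TaqMan qRT-PCR; housekeeping-normalized; bidirectional curve fit vs DMSO baseline.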

Caspase-3 (Homo sapiens) = Caspase-3 (Homo sapiens) (UniProt P42574); experiment: LTEA_HepaRG_CASP3: Life Technologies and Expression Analysis (LTEA) Assay for cysteine-aspartic acid protease (CASP3) using HepaRG (AID 2283477)
Outline: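 Read-out is CASP3 mRNA level by TaqMan qRT-PCR in human HepaRG cells after 48 h chemical exposure. Eight half-log concentrations topping at 100 uM were tested in 0.5% DMSO; gain or loss was fitted relative to DMSO.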

[8] = read-out: Cytochrome P450 (CYP24A1), CYP24A1 (gene 1591); experiment: LTEA_HepaRG_CYP24A1: Life Technologies and Expression Analysis (LTEA) Assay for Cytochrome P450 (CYP24A1) using HepaRG (AID 2283478)
Outline: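 HepaRG, 48 h chemical exposure, 8-pt half-log CRC from 100 uM, 0.5% DMSO vehicle, duplicates. Endpoint: CYP24A1 mRNA by Fluidigm TaqMan qRT-PCR, normalized ACTB/GAPDH/POLR2A; gain/loss fit vs DMSO.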

[9] = read-out: Cytochrome P450 (CYP1A2), CYP1A2 (gene 1544); experiment: LTEA_HepaRG_CYP1A2: Life Technologies and Expression Analysis (LTEA) Assay for Cytochrome P450 (CYP1A2) using HepaRG (AID 2283479)
Outline: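 CYP1A2 transcript induction or loss, quantified by Fluidigm qRT-PCR against three housekeeping genes, was fitted bidirectionally against 0.5% DMSO controls. Human HepaRG cells received eight half-log concentrations from 100 uM over 48 h.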

[10] = read-out: cysteine-aspartic acid protease (CASP8), CASP8 (gene 841); experiment: LTEA_HepaRG_CASP8: Life Technologies and Expression Analysis (LTEA) Assay for cysteine-aspartic acid protease (CASP8) using HepaRG (AID 2283480)
Outline: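 qRT-PCR readout of CASP8 mRNA, normalized to three housekeeping genes, after 48 h chemical exposure of HepaRG cells; 8-point half-log series, top 100 uM, 0.5% DMSO vehicle. Bidirectional curve fitting against DMSO baseline.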

[11] = read-out: Cytochrome P450 (CYP2B6), CYP2B6 (gene 1555); experiment: LTEA_HepaRG_CYP2B6: Life Technologies and Expression Analysis (LTEA) Assay for Cytochrome P450 (CYP2B6) using HepaRG (AID 2283481)
Outline: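 HepaRG cells plated 48 h, switched to serum-free induction medium, then dosed 48 h (8 points, half-log from 100 uM, 0.5% DMSO). RNA isolated; CYP2B6 expression measured by qRT-PCR; gain or loss fitted relative to DMSO.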

[12] = read-out: Cytochrome P450 2C19 (Homo sapiens) (UniProt P33261); experiment: LTEA_HepaRG_CYP2C19: Life Technologies and Expression Analysis (LTEA) Assay for CYP2C19 using HepaRG (AID 2283482)
Outline: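 Transcript levels of CYP2C19 were quantified by qRT-PCR after HepaRG cells were treated for 48 hours with test chemicals up to 100 uM (eight half-log concentrations, 0.5% DMSO vehicle). Gain or loss of signal was fitted relative to DMSO.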

CYP2C8 (gene 1558) = experiment: LTEA_HepaRG_CYP2C8: Life Technologies and Expression Analysis (LTEA) Assay for CYP2C8 using HepaRG (AID 2283483)
Outline: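 HepaRG (human liver line), 48 h chemical exposure, 8-pt half-log series from 100 uM, 0.5% DMSO vehicle. Readout: CYP2C8 transcript by qRT-PCR, housekeeping-normalized. Bidirectional fit vs DMSO baseline.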

CYP2C9 (gene 1559) = experiment: LTEA_HepaRG_CYP2C9: Life Technologies and Expression Analysis (LTEA) Assay for CYP2C9 using HepaRG (AID 2283484)
Outline: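 HepaRG, 48 h dosing, 8-pt half-log series, top 100 uM, 0.5% DMSO vehicle. Read-out: CYP2C9 transcript by TaqMan qRT-PCR, housekeeping-normalized (ACTB/GAPDH/POLR2A). Gain or loss fitted vs DMSO baseline.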

CYP2E1 (gene 1571) = experiment: LTEA_HepaRG_CYP2E1: Life Technologies and Expression Analysis (LTEA) Assay for CYP2E1 using HepaRG (AID 2283485)
Outline: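 CYP2E1 transcript was measured by TaqMan qRT-PCR in human HepaRG cultures after 48 h chemical exposure (top 100 uM, half-log steps, 0.5% DMSO vehicle). Housekeeping-gene normalization; gain or loss fitted relative to DMSO baseline.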

CYP4A11 (gene 1579) = experiment: LTEA_HepaRG_CYP4A11: Life Technologies and Expression Analysis (LTEA) Assay for CYP4A11 using HepaRG (AID 2283486)
Outline: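 HepaRG, 48 h chem exposure, 8 conc (100 uM top, half-log), 0.5% DMSO vehicle; qRT-PCR readout, housekeeping-gene normalized; bidirectional curve fit vs DMSO baseline.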

[13] = read-out: Cytochrome P450 3A4 (Homo sapiens) (UniProt P08684); experiment: LTEA_HepaRG_CYP3A4: Life Technologies and Expression Analysis (LTEA) Assay for CYP3A4 using HepaRG (AID 2283487)
Outline: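 Differentiated HepaRG cells in serum-free induction medium exposed in duplicate for 48 h to 8 half-log concentrations up to 100 uM in 0.5% DMSO. CYP3A4 mRNA measured by qRT-PCR normalized to ACTB, GAPDH and POLR2A; bidirectional fit versus DMSO.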

[14] = read-out: DNA damage-inducible transcript 3 (DDIT3), DDIT3 (gene 1649); experiment: LTEA_HepaRG_DDIT3: Life Technologies and Expression Analysis (LTEA) Assay for DNA damage-inducible transcript 3 (DDIT3) using HepaRG (AID 2283488)
Outline: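 qRT-PCR readout (Fluidigm TaqMan), housekeeping-normalized to ACTB, GAPDH, POLR2A. HepaRG cells, 48 h exposure, 8-point half-log series from 100 uM in 0.5% DMSO, duplicates. Gain or loss of signal fitted against DMSO baseline.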

Measured: AC50

Chain of Apoptosis regulator Bcl-2 (Homo sapiens) (P10415 whole entry, looked up): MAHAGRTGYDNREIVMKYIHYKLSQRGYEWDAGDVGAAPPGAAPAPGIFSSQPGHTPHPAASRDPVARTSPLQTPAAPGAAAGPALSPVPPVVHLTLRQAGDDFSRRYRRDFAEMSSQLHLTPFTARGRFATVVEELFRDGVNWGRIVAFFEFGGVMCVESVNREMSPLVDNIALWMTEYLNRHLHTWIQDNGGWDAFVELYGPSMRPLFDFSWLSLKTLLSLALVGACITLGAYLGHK
Chain of Cytochrome P450 3A4 (Homo sapiens) (P08684 whole entry, looked up): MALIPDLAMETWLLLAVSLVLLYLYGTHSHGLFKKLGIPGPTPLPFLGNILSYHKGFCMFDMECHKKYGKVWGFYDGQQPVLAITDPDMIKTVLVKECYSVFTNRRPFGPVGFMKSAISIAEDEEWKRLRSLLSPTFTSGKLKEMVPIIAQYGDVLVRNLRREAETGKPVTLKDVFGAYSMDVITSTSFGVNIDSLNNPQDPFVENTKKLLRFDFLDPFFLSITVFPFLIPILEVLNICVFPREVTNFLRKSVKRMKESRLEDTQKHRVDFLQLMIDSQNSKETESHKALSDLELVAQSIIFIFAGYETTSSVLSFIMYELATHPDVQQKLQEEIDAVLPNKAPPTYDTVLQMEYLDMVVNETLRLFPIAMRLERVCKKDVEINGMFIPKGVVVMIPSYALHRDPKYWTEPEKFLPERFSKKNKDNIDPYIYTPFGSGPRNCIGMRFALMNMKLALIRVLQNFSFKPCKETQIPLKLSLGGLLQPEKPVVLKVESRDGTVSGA
Chain of Caspase-3 (Homo sapiens) (P42574 whole entry, looked up): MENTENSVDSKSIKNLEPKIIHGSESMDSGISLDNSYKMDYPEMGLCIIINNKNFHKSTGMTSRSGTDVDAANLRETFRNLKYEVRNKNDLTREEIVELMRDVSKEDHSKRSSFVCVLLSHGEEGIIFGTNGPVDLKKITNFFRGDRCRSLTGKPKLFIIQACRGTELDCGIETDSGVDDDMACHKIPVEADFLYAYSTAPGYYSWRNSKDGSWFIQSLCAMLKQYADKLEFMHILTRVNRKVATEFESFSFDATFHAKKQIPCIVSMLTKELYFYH
Chain of Cytochrome P450 2C19 (Homo sapiens) (P33261 whole entry, looked up): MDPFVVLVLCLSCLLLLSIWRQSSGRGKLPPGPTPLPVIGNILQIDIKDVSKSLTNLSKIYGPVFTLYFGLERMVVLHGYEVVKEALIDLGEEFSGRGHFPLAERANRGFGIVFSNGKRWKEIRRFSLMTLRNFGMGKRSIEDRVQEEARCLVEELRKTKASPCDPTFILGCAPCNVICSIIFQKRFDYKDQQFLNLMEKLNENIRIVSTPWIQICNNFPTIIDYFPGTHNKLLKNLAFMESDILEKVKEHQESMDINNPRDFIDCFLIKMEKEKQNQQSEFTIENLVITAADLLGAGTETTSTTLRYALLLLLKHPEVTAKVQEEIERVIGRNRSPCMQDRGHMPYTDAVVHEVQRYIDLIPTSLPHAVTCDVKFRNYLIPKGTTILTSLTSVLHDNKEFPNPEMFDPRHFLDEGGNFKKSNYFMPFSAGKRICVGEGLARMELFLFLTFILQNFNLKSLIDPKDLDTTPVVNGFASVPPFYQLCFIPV

CCN(CC)c1nc(C)cc(OP(=S)(OC)OC)n1
active: [9] 38 µM | [11] 2.79 µM | [12] 12.1 µM | CYP2E1 (gene 1571) 37.4 µM | [13] 10.9 µM
inactive: all other assays above

O=C1C2CC=CCC2C(=O)N1SC(Cl)(Cl)Cl (stereo unspecified)
inactive: all assays above

Nc1cnn(-c2ccccc2)c(=O)c1Cl
active: [9] 80.6 µM | [11] 17.1 µM | CYP2E1 (gene 1571) 9.92 µM | [13] 17.6 µM
not listed: [10]
inactive: all other assays above

Nc1c(Cl)c(F)nc(OCC(=O)O)c1Cl
not listed: [10]
inactive: all other assays above

CCCC(=NOCC)C1=C(O)CC(CC(C)SCC)CC1=O (stereo unspecified)
active: [11] 46.2 µM | [12] 29.6 µM | CYP2E1 (gene 1571) 50.2 µM | [13] 28.4 µM
not listed: [10]
inactive: all other assays above

CCOP(=S)(OCC)Oc1nc(Cl)n(C(C)C)n1
active: [4] 21.2 µM | [5] 21.4 µM | [9] 11.3 µM | [11] 1.78 µM | [12] 12.7 µM | CYP2E1 (gene 1571) 26.5 µM | CYP4A11 (gene 1579) 42.3 µM | [13] 4.55 µM
not listed: [10]
inactive: all other assays above

— PubChem BioAssay (EPA / NIEHS)
